Laboratory results published in PubChem BioAssay AID686978 (National Center for Advancing Translational Sciences (NCATS), 2013).
Where “and” joins values, the source holds several entries; their conditions need not be identical. Equal entries are not always repeated. Hit rate of the full screen: of about 420,000 compounds, about 64,000 (15%) were called active. Another 27% or so got no clear call; they are omitted. Calls follow the shape of the dose curve; as a rule, active = well fitted inhibition curve with a large enough effect; inconclusive = small, poorly fitted or top-dose-only effect; inactive = flat fitted curve, though single readings scatter. The list is a sample of the results.

Assay: qHTS for Inhibitors of human tyrosyl-DNA phosphodiesterase 1 (TDP1): qHTS in cells in absence of CPT; also: nearly all actives have a fitted effect of over 55% in size
Conditions: DT40 Tdp1-/- hTDP1 cells, no CPT, ATP luminescence, 48 h; activity change, negative = growth inhibition: at 46.2 µM (top of the series)
Outline: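 Growth of hTDP1-complemented DT40 Tdp1-knockout cells is measured by ATP luminescence after at least 48 hr compound exposure at 37 °C, with DMSO substituting for the 20 nM CPT used in the parallel screen.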
% is scaled to controls: 0 for no effect and ±100 for the full control effect; potency is read from the fitted curve at half-maximal effect.

SMILES	activity change, negative = growth inhibition	Potency
COc1ccccc1NC(=O)CSC1=Nc2ccccc2C2=NC(CC(=O)NCc3cccs3)C(=O)N12 (stereo not drawn)	–	20.6 µM (active)
COc1ccc2c(c1)CCC/C2=N\OC(=O)c1ccccc1F	-24.6% (inactive)	–
C=CCn1c2ccccc2c2nnc(SC(CC)C(=O)Nc3nc(C)c(C(=O)OCC)s3)nc21 (stereo not drawn)	–	8.2 µM (active)
O=C(NNC(=O)c1csc(-c2cccnc2)n1)Nc1ccc(Cl)cc1	-26.1% (inactive)	–
CCOc1ccc(CN(C)C(=O)c2ccc(=O)[nH]c2)cc1	-19.3% (inactive)	–
COc1cccc(NC(=O)CN(C)C(=O)CSCc2nc3scc(-c4cccs4)c3c(=O)[nH]2)c1	1.04% (inactive)	–
COc1cccc(CNC(=O)c2cc(=O)[nH]c3ccc(S(=O)(=O)N4CCCCC4)cc23)c1	-11.7% (inactive)	–
O=C(COC(=O)/C=C/c1ccc(OC(F)F)cc1)NC1CCCCC1	–	inactive
O=C(Nc1cc(S(=O)(=O)N2CCOCC2)ccc1N1CCOCC1)c1c(F)cccc1Cl	-28.8% (inactive)	–
O=C(N/N=C/c1ccc([N+](=O)[O-])cc1)C(=O)N1CCCC1	-23.1% (inactive)	–
NS(=O)(=O)c1ccc(NC(=O)C(=O)Nc2ccc3nc4n(c(=O)c3c2)CCCCC4)cc1	8.65% (inactive)	–
Cc1sc2nc(COC(=O)C(NC(=O)c3ccc(Cl)cc3Cl)C(C)C)[nH]c(=O)c2c1C (stereo not drawn)	-16.1% (inactive)	–
COc1cc(C(=O)NCCOC(=O)c2cccc(N(C)C)c2)cc(OC)c1OC	-26.7% (inactive)	–
Cc1cccc([C@@H]2[C@@H]3C(=O)N(Cc4ccccc4)C(=O)[C@@H]3[C@]3(Cc4ccc(Cl)cc4)C(=O)N(c4cccc(Cl)c4)C(=O)N23)c1	-6.02% (inactive)	–
COc1cccc(-c2nc(Nc3ccncc3)c3ccccc3n2)c1	–	10.3 µM (active)
O=C(NC1(C(F)(F)F)NC(=O)N(Cc2cccnc2)C1=O)c1ccccc1Cl (stereo not drawn)	-2.04% (inactive)	–
c1ccc(-n2nnnc2N2CCOCC2)cc1	-13.8% (inactive)	–
COc1cc(OC)c(NC(=O)c2ccc(Br)o2)cc1Cl	-24.3% (inactive)	–
CSc1ncccc1C(=O)Nc1cccc(S(=O)(=O)N2CCOCC2)c1	-7.85% (inactive)	–
CCCCn1c(N)c(N(CCOC)C(=O)c2sc3ccccc3c2Cl)c(=O)[nH]c1=O	2.54% (inactive)	–
Cc1cc(C(=O)NCC2Cc3cccc(-c4cncnc4)c3O2)c(C)o1 (stereo not drawn)	0.211% (inactive)	–
COc1ccc2[nH]c(C(=O)Nc3ccccc3Cl)cc2c1	-24.8% (inactive)	–

SMILES	activity change, negative = growth inhibition	Potency
Cc1nccn1-c1ccc(NC(=O)[C@H]2O[C@@H](n3cnc4c(N)ncnc43)[C@H](O)[C@@H]2O)cc1	1.47% (inactive)	–
CC(C)(C)N1CC(c2nc3ccccc3n2Cc2ccc(F)cc2)CC1=O (stereo not drawn)	-19.4% (inactive)	–
CC(OC(=O)c1cccc(S(=O)(=O)N2CCOCC2)c1)C(=O)NCC1CCCCC1 (stereo not drawn)	2.27% (inactive)	–
CCOC(=O)c1ccc(NC2Nc3cc(C)nn3S2)cc1 (stereo not drawn)	3% (inactive)	–
Cc1ccc(OCCC(=O)Nc2ccc(S(=O)(=O)Nc3nccs3)cc2)cc1	22.2% (inactive)	–
Cc1noc(C)c1C(=O)Nc1ccccn1	1.03% (inactive)	–
CN(C(=O)COc1nnc(-c2cccs2)c(-c2cccs2)n1)c1ccccc1	–	18.4 µM (active)
Cc1ccc(S(=O)(=O)N(CCc2ccccc2)c2ccc3c(c2)C2CC3CCN2C(=O)OCc2ccccc2)cc1 (stereo not drawn)	–	9.2 µM (active)
COCC(C)n1c(C)cc(C(=O)CSc2cc(C)c3ccccc3n2)c1C (stereo not drawn)	–	16.4 µM (active)
CCCn1nc(C(=O)NNC(=O)CSCC(=O)Nc2cc(C)on2)c2ccccc2c1=O	-4.94% (inactive)	–
C[C@H]1CN([C@@H](C)CO)S(=O)(=O)c2ccc(-c3cccc(F)c3)cc2O[C@@H]1CN(C)C	-15.1% (inactive)	–
C[C@H]1CN([C@@H](C)CO)C(=O)CCCn2cc(nn2)CO[C@@H]1CN(C)C(=O)Nc1ccccc1	9.92% (inactive)	–
OCCN1CCN(C(=S)c2ccc(-c3ccccc3)cc2)CC1	-17.2% (inactive)	–
CC(=O)O[C@H]1c2ccccc2-c2ccccc2[C@@H]1OC(C)=O	1.27% (inactive)	–
COCC(=O)N1CCc2ccc(NC(=O)c3ccccc3Cl)cc2C1	18.5% (inactive)	–
Cc1onc(-c2ccccc2)c1C(=O)N1CCN(S(=O)(=O)c2ccccc2C(F)(F)F)CC1	-6.01% (inactive)	–
O=[N+]([O-])c1cccc(S(=O)(=O)N2CCCCCC2)c1	-29.9% (inactive)	–
COc1ccc(C2NC(=O)C(=O)/C2=C(\O)c2ccc(Cl)cc2)cc1OC (stereo not drawn)	-6.54% (inactive)	–
CC(=O)N=c1ncn(CC(COC(C)=O)OC(C)=O)c2nc[nH]c12 (stereo not drawn)	-11.6% (inactive)	–
O=C(Nc1nccs1)c1cc(S(=O)(=O)N2CCOCC2)c(Cl)cc1Cl	-12% (inactive)	–
O=c1cc(N2CCN(Cc3ccccc3)CC2)c(-c2ccccc2)n[nH]1	-23.5% (inactive)	–
COc1ccc(C)cc1N(CC(=O)NC(C)c1ccccc1)S(C)(=O)=O (stereo not drawn)	1.25% (inactive)	–

SMILES	activity change, negative = growth inhibition	Potency
CCOc1ccc(CNC(=O)C2CCCN(c3nnc(C)c4c(C)n(-c5ccccc5)nc34)C2)cc1 (stereo not drawn)	–	18.4 µM (active)
CCC1CN(CCNC(=O)c2cccnc2C)Cc2cc(OC)ccc2O1 (stereo not drawn)	-18.7% (inactive)	–
COc1ccc(O)c(C(=O)c2cnc3onc(C(C)C)c3c2)c1	-25.8% (inactive)	–
COCCCNC(=O)Cn1cc(/C=C(\C#N)C(=O)N2CCN(c3ccccc3)CC2)c2ccccc21	-35.8% (inactive)	–
CCOC(=O)CNC(=O)CSc1nnc(-c2cccc(OC)c2)n1CC	-6.98% (inactive)	–
COc1cccc(NC(=O)CN2C(=O)c3ccccc3Sc3ncccc32)c1	–	18.4 µM (active)
CCOC(=O)N1CCN(C(=O)c2ccccc2SCC(=O)NCC2CCCCC2)CC1	-22.5% (inactive)	–
CSc1ccc(CN(C)CC(=O)NCc2ccc(F)cc2)cc1	-14.6% (inactive)	–
COc1ccc(OC)c(C2C3=C(N=c4s/c(=C\c5cccc(O)c5)c(=O)n42)c2ccccc2CC3)c1 (stereo not drawn)	–	25.9 µM (active)
COc1ccc2c(c1)c(=Cc1ccc(N(C)C)cc1)c1cc(-c3ccccc3)[n+](C)n12	–	0.92 µM (active)
Cc1cccc2c1N(CCOc1ccccc1)C(=O)C2=O	–	1.3 µM (active)
COc1ccc(NC(=O)c2sc3nc(-c4cc5cccc(OC)c5oc4=O)[nH]c(=O)c3c2C)cc1	-20.7% (inactive)	–
COc1cc2[nH]c(=S)n(Cc3ccc(C)o3)c(=O)c2cc1OC	-18.2% (inactive)	–
COc1cccc(N(C(=O)CNC(=O)c2ccco2)C(C(=O)NC2CCCCC2)c2cccnc2)c1 (stereo not drawn)	-7.84% (inactive)	–
Cc1nn(-c2ccccc2)c2sc(C(=O)N(Cc3ccco3)C(C)C(=O)NC(C)(C)C)cc12 (stereo not drawn)	–	14.6 µM (active)
CCOC(=O)c1cc(-c2sc(NC(=O)c3ccccc3)nc2C)n(CCO)n1	–	6.51 µM (active)
CCOc1ccc(-c2cc3c(=O)n(CC(=O)NCc4ccc(OC)cc4)ccn3n2)cc1	-10.6% (inactive)	–
CCOC(=O)c1c(NC(=O)c2cc(-c3ccc(Cl)cc3)on2)sc2c1CCCC2	-4.88% (inactive)	–
COc1ccc(S(=O)(=O)N(C)CC(=O)N2CCCC2)cc1Cl	-25.7% (inactive)	–
COc1ccc(CNc2nc(-c3ccc(Cl)cc3)cc(C(F)(F)F)n2)cc1	–	18.4 µM (active)
C=CC1=C(C(=O)O)N2C(=O)[C@@H](NC(=O)/C(=N\OCC(=O)O)c3csc(N)n3)[C@H]2SC1	-8.95% (inactive)	–
CCN(CC(=O)Nc1ccccc1C(F)(F)F)C(=O)C1CCN(C(=O)Nc2ccccc2)CC1	26.8% (inactive)	–

SMILES	activity change, negative = growth inhibition	Potency
Cc1ccc2c(c1)N(CC(=O)N1CCCC(C)C1)C(=O)CO2 (stereo not drawn)	-15.8% (inactive)	–
CC[C@]1(C(=O)OC)[C@H]2C(=O)N(C)C(=O)[C@H]2[C@H]2CN(C)C(=NCc3ccccc3)N21	-2.94% (inactive)	–
COc1ccc(CCNS(=O)(=O)c2ccc(C(=O)NCc3ccco3)cc2)cc1OC	-12.5% (inactive)	–
c1ccc(CC2CCN(c3nc4ccccc4n4cnnc34)CC2)cc1	-8.6% (inactive)	–
COCc1nc2ccccc2n1Cc1ccccc1Br	–	16.4 µM (active)
CC(C)(CSc1nncn1/N=C/c1ccco1)NS(=O)(=O)c1ccc(Cl)cc1	-25.2% (inactive)	–
CC(C)c1cc(CN2CCOCC2)cc(C(C)C)c1O	13.6% (inactive)	–
CCc1ccccc1N(C)C(=O)C1CCCN(c2ncnc3onc(-c4ccc(F)cc4)c23)C1 (stereo not drawn)	–	11.6 µM (active)
C/C=C(\C)C(=O)N1CC2(CC(c3cccc(NC(=O)CCCCC)c3)=NO2)C[C@@H]1C(N)=O (stereo partly drawn)	-6.33% (inactive)	–
Cc1ccc(C(=O)C[n+]2cc(-c3ccccc3)n3c2CCCCC3)cc1	–	3.16 µM (active) and 1.46 µM (active)
CCCCc1ccc(NC(=O)NCc2cccnc2)cc1	-28.2% (inactive)	–
Cc1cc(C(=O)COc2ccc(Br)cc2F)c(C)n1C1CC1	–	3.26 µM (active)
O=C(COc1ccc(Cl)cc1)Nc1ccc(-c2nc3cc(Cl)ccc3o2)c(O)c1	-19% (inactive)	–
Nc1nnnn1CC(=O)N/N=C/c1ccc(-c2cccc(Cl)c2)o1	-20.2% (inactive)	–
CCc1ccc(OC2(C)CCN(CCOc3ccc(C)cc3)C2)cc1 (stereo not drawn)	-28.4% (inactive)	–
N#Cc1c(-c2ccccc2)cc(-c2ccccc2)nc1SCC(=O)O	10.7% (inactive)	–
CN(C)CCSc1nc(N)c2c3c(sc2n1)COC(C)(C)C3	-19.5% (inactive)	–
COc1ccc(NC(=O)C2CCCN(S(=O)(=O)c3cccc4cccnc34)C2)cc1 (stereo not drawn)	-42.5% (inactive)	–
Cc1ccc(-c2nc3ccccc3[nH]c2=O)cc1	8.47% (inactive)	–
COc1cc(OC)cc(C(=O)NNC(=O)Cc2cccs2)c1	-1.43% (inactive)	–
CCOc1ccc(S(=O)(=O)N2CCC(C(=O)NCc3ccccn3)CC2)cc1Cl	-12.9% (inactive)	–
CCCC[C@H]1COCCS(=O)(=O)N1Cc1cccc(Cl)c1	-19.5% (inactive)	–

SMILES	activity change, negative = growth inhibition	Potency
Cc1ccc(OCC(=O)Nc2ccccc2C(=O)NC2CC2)cc1C	-18.6% (inactive)	–
CCn1cc(CN2CCC(n3nccc3NC(=O)CCCc3ccccc3)CC2)c(C)n1	6.6% (inactive)	–
CC1CCN(C(=O)CSc2nnc(-c3ccco3)n2N)CC1	2.17% (inactive)	–
CC(=O)Nc1ccc(-c2nc3ccccc3o2)cc1	9.6% (inactive)	–
NC(=NC(=O)c1ccccc1)C1=C(O)CCC1=O	10% (inactive)	–
COc1cccc2c(C)c(C(=O)O)[nH]c12	-20.4% (inactive)	–
S=c1[nH]nc(Nc2ccccc2)s1	-28.6% (inactive)	–
NS(=O)(=O)c1ccc(NC(=S)NNC(=O)c2cccs2)cc1	-24.8% (inactive)	–
Cc1ccc2c(c1)N(C(=O)Nc1ccc(Br)cc1F)CCO2	-14.3% (inactive)	–
CCOC(=O)N1CCN(C(=O)c2cn(C)c3ccc(S(=O)(=O)N4CCCC4)cc3c2=O)CC1	-3.52% (inactive)	–
CN1CCCC1CCO[C@@](C)(c1ccccc1)c1ccc(Cl)cc1 (stereo partly drawn)	–	14.6 µM (active)
COc1cc(/C=N\NC(=O)CNC(=O)c2cccc([N+](=O)[O-])c2)ccc1O	-0.0452% (inactive)	–
Cc1ccccc1-c1nc2cc(NC(=O)c3cccc(OCCC(C)C)c3)ccc2o1	–	5.17 µM (active)
CCCNC(=O)c1onc(CSc2ccc(F)cc2)c1C(=O)NC(C)C	-18.8% (inactive)	–
O=C(/C(=N\O)n1cncn1)c1ccc(Br)cc1Br	4.39% (inactive)	–
Oc1ccccc1CNc1ncc(Br)cc1Br	-23.9% (inactive)	–
O=C(CNc1ccccc1N1CCCC1=O)Nc1cc(Cl)ccc1-n1cncn1	–	inactive
CC(=O)Nc1ccc(S(=O)(=O)Nc2nc(-c3ccc(C(C)(C)C)cc3)cs2)cc1	-17.4% (inactive)	–
Cc1ccc(C(=O)NNC(=O)OC(C)(C)C)c(Cl)c1	-5.16% (inactive)	–
CC1CCc2c(sc(NC(=O)c3ccc(Cn4cc(Br)cn4)o3)c2C(N)=O)C1 (stereo not drawn)	-20.8% (inactive)	–
